# From publication PMC7819943, “Rice protein-binding microarrays: a tool to detect cis-acting elements near promoter regions in rice”
# Whole data set: some 68,000 sequences, median “fluorescence intensity (a.u.)” near 9,100, cut for the highest 2% near 16,000. What follows is part of a selection rich in the highest values, with near analogues and random picks from the rest.
# Target: OsWRKY34 (Oryza sativa, UniProt Q0JBA9 1-250)
# Assay: protein-binding microarray (RPBM); PBS, 2% BSA, 51.3 ng/ul salmon testes DNA, 50 uM zinc acetate, 200 nM TF, 25 C, 1 h; high values mean tight binding
# Details: protein: recombinant; tags: N-terminal polyhistidine and DsRed monomer fusion (pET32a); label: CyDye5-dUTP incorporated in the synthesized complementary strand; 3' TTTTT single-stranded linker to array surface; dsDNA, one strand shown
# Procedure, shortened: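 Transcription factors, each fused N-terminally to a polyhistidine tag and DsRed, were expressed in E. coli BL21-CodonPlus and purified on Ni–NTA. A custom Agilent array was made double-stranded by primer extension with Cy5-dUTP and blocked with 2% BSA. It was incubated with 200 nM protein in PBS, 2% BSA, salmon testes DNA and 50 µM zinc acetate at 25 °C for 1 h, then washed. The binding signal is per-feature fluorescence intensity (arbitrary units) read on an Axon 4000B scanner.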
# Chain of OsWRKY34 (Q0JBA9 entry or part of it): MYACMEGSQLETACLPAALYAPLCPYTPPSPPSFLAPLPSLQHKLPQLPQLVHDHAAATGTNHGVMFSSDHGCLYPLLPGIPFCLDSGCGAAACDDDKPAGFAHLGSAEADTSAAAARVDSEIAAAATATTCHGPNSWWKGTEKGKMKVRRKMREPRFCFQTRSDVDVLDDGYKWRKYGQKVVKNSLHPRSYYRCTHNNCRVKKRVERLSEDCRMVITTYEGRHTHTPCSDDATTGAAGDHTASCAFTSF
row,Sequence,binding signal
1,GAACGTCTGGACGTTGGAACACTCCATGTTTTTGTCTGATCGGAGTCACCTAGTGCAG,8740 fluorescence intensity (a.u.)
2,TATACAATTGCCTTACCTGTCCCCACCTGTCACATGCCTCCGGAGTCACCTAGTGCAG,9460 fluorescence intensity (a.u.)
3,ATAAATTATTAGTACTATTCCATATACTACATTTTCTTCTCGGAGTCACCTAGTGCAG,8440 fluorescence intensity (a.u.)
4,CCTTTCCAAGTCGGTCGGGGTAGCTGGGTTGTCTCGCCGGCGGAGTCACCTAGTGCAG,12300 fluorescence intensity (a.u.)
5,GAGAGCTTTGCGGCGGGCATGCGGGTGGGGATTCACCGCGCGGAGTCACCTAGTGCAG,10600 fluorescence intensity (a.u.)
6,CTGCTGCATCTGCACTGCATGGCCATGCCCACACACTTGGCGGAGTCACCTAGTGCAG,8050 fluorescence intensity (a.u.)
7,AATGTATGACGCCGTTGACTTTTTATCAAACGTTTGACCACGGAGTCACCTAGTGCAG,34800 fluorescence intensity (a.u.)
8,ATACTAGGCTGTATCTCTCTCGCTCTCTTGTTGTTCCCTCCGGAGTCACCTAGTGCAG,18200 fluorescence intensity (a.u.)
9,ATTTTCAAAATATTTGACACTGTTGACTTTTTAGTACATACGGAGTCACCTAGTGCAG,9840 fluorescence intensity (a.u.)
10,TGTGGATGATGGTATTTTTTTTCCTTTTTCCTAGTTACGACGGAGTCACCTAGTGCAG,9100 fluorescence intensity (a.u.)
11,GGGTTGAGATGGGAGTAGAGGGGAGTGAGGTGGAAGAAGACGGAGTCACCTAGTGCAG,8360 fluorescence intensity (a.u.)
12,ACAACCGCACATACGCCACGGCCCACTCCTCCTTCTCGCCCGGAGTCACCTAGTGCAG,9350 fluorescence intensity (a.u.)
13,GCGCGCGTCCCGTCACGTCTTTTCTCCTCGCCTATATGCCCGGAGTCACCTAGTGCAG,9050 fluorescence intensity (a.u.)
14,CATTCCTATCAAAATCCTACGTTTTTCCTATTCCTACGTTCGGAGTCACCTAGTGCAG,9840 fluorescence intensity (a.u.)
15,CAGGTCATTTTGGTGTGTGCTTTGCGGTATTAACTCGTGCCGGAGTCACCTAGTGCAG,8700 fluorescence intensity (a.u.)
16,AAACCCTCTCTCTCTCTCTCTCTCACACACACACGCAAACCGGAGTCACCTAGTGCAG,10300 fluorescence intensity (a.u.)
17,TTCTTCTAGAGGAGGAGGAGGCGGCGGGGCGGCGGGCGAGCGGAGTCACCTAGTGCAG,17300 fluorescence intensity (a.u.)
18,AGGTGGGGAGCGGCGGACTCGCGGTTGGGTTTGTGTGGTTCGGAGTCACCTAGTGCAG,14200 fluorescence intensity (a.u.)
19,GGTTGAAGTTTTTGGCAGGGGTTAGTTTCGAAATAAGTTTCGGAGTCACCTAGTGCAG,17900 fluorescence intensity (a.u.)
20,GTTTGACTATTTTATGCCTTGTAGCTTGAGCTACAGTTCACGGAGTCACCTAGTGCAG,10100 fluorescence intensity (a.u.)
21,CGTCCGTCTCCATCTGACACCTCCCAGTGCTTGCGCCCATCGGAGTCACCTAGTGCAG,8030 fluorescence intensity (a.u.)

row,Sequence,binding signal
1,TTTATACATGGTTTGTGTTTTTCTCACTTTGGGTTGGGGACGGAGTCACCTAGTGCAG,18000 fluorescence intensity (a.u.)
2,ATGGATGGGGATTCATTTGTTTGGTGAGTAGTGGTCGGGTCGGAGTCACCTAGTGCAG,9800 fluorescence intensity (a.u.)
3,CCTCTCTGATTCGTCACCGCCACCGCCGCGTCGTCCCGCGCGGAGTCACCTAGTGCAG,9730 fluorescence intensity (a.u.)
4,ATATATCCATGCGAACTTCGCTCCAATAGTGAATTTTATCCGGAGTCACCTAGTGCAG,8900 fluorescence intensity (a.u.)
5,ACCCACCATGCCACCCCACTCCTTCTTTAAACTTGTAAACCGGAGTCACCTAGTGCAG,9480 fluorescence intensity (a.u.)
6,ATTGAGATAGAGGGAGTGGTTGGGATGGTGAAGTTGCTATCGGAGTCACCTAGTGCAG,9450 fluorescence intensity (a.u.)
7,CCTTTTGTTTTTGGGGCTTGTAGTTTTTGGAAATTTGGGGCGGAGTCACCTAGTGCAG,18300 fluorescence intensity (a.u.)
8,TCCACCTCCTAGCGAAATGCATGGTTGGCCAAACAACACACGGAGTCACCTAGTGCAG,8300 fluorescence intensity (a.u.)
9,GGTTGTAGGTGGAGGAGGAGGAGGGGCGGTTCCGGAGTTTCGGAGTCACCTAGTGCAG,22600 fluorescence intensity (a.u.)
10,CACTTCTATTGGTTCTTTGTCTGGGAGTAGCAGCATAAGTCGGAGTCACCTAGTGCAG,8540 fluorescence intensity (a.u.)
11,CCATCGGTACCATCTGTTTCGTCTACTTCCTTTGTAATCTCGGAGTCACCTAGTGCAG,9150 fluorescence intensity (a.u.)
12,TTTTTACATCTTAGCCCCTTGCCGCTTTTGCGAATTTTGCCGGAGTCACCTAGTGCAG,9810 fluorescence intensity (a.u.)
13,AATTTCGGAAGGGTTGGTTTAGGCAGTAATATTCTCCATTCGGAGTCACCTAGTGCAG,8280 fluorescence intensity (a.u.)
14,TTTTTGTTTTTTAATTGTGGAGTTTGGGAGGAGGAGGGGACGGAGTCACCTAGTGCAG,9870 fluorescence intensity (a.u.)
15,GGGCGACAAGCACGCGTATACCCATCTATCATCCCGCTCCCGGAGTCACCTAGTGCAG,8390 fluorescence intensity (a.u.)
16,CTAAATGTTTAACGCCGTTGACTTTTTAAAACATATTTGACGGAGTCACCTAGTGCAG,13400 fluorescence intensity (a.u.)
17,GTATTTAATTAGCTCCTCGTCTTGTTCTGCTAAGCTACTACGGAGTCACCTAGTGCAG,9460 fluorescence intensity (a.u.)
18,TGCACAAAGGTTATGCGATATCGACGGTATATTTCCACAACGGAGTCACCTAGTGCAG,9520 fluorescence intensity (a.u.)
19,CTATAGGTGGATTTTTAGGGACTCACCCGTAAAAACAGGTCGGAGTCACCTAGTGCAG,26800 fluorescence intensity (a.u.)
20,ACTGCTAATTCGTCTATTTTGTACCACTTTCTCTATTTTTCGGAGTCACCTAGTGCAG,16500 fluorescence intensity (a.u.)
21,CTTCTCCCATGCGCCGCCGCAATCTCATCTCTCTGTTTTTCGGAGTCACCTAGTGCAG,9220 fluorescence intensity (a.u.)

row,Sequence,binding signal
1,TTAATAGATGACGCCGTTGATTTTTTCTCACATGTTTGACCGGAGTCACCTAGTGCAG,11600 fluorescence intensity (a.u.)
2,CATCCGTTTCAAAATGTTTGACACCGTTGACTTTTTAGCACGGAGTCACCTAGTGCAG,26200 fluorescence intensity (a.u.)
3,TAAATGTTTAACGTTGTTGACTTTTTTAAACATGTTTGACCGGAGTCACCTAGTGCAG,13500 fluorescence intensity (a.u.)
4,CTTCCCACGCCAACGCCTCCGCTCCCGCTCGTACCACGCGCGGAGTCACCTAGTGCAG,8090 fluorescence intensity (a.u.)
5,GTAGTCATTCACGTGTTCCTCTTCTCCAGTACTAGTAGCTCGGAGTCACCTAGTGCAG,9710 fluorescence intensity (a.u.)
6,ACTGTTCATTGTTGATGGCCTTTTCCAAAAACTAGAAAAGCGGAGTCACCTAGTGCAG,8460 fluorescence intensity (a.u.)
7,CATGTGCTAAAAAGTCAACGGTATCAAACATTTTTAAACGCGGAGTCACCTAGTGCAG,15800 fluorescence intensity (a.u.)
8,GCGTGCTAAACCCTTGTGATCCGTGTATTTAACCACCTTCCGGAGTCACCTAGTGCAG,11700 fluorescence intensity (a.u.)
9,GCTCTATCTTTACTCGCCATTTAATCGTTGCCTCGCGCTCCGGAGTCACCTAGTGCAG,16900 fluorescence intensity (a.u.)
10,CATATGTTTTGTTTTGCTTTGGGGCTTTTAGTAGTAGTTCCGGAGTCACCTAGTGCAG,9460 fluorescence intensity (a.u.)
11,TTGACTTTTTAACCAACGTTTGACTATTCGTCTTATTCAACGGAGTCACCTAGTGCAG,10100 fluorescence intensity (a.u.)
12,ATTGCAGCCTTCGCCTCCTTTCCTTCAGGTACACATATTGCGGAGTCACCTAGTGCAG,9850 fluorescence intensity (a.u.)
13,ACCATATGCATCTGAATTTGTTCTGAGTATACTCCATTTCCGGAGTCACCTAGTGCAG,10600 fluorescence intensity (a.u.)
14,ATTTTTTTTTGGCATAGTTTGTGTTCACTGCAAAAATCACCGGAGTCACCTAGTGCAG,9080 fluorescence intensity (a.u.)
15,GTTTACTCCAAGATTCACATTTGACTTTCTTATGCCATAGCGGAGTCACCTAGTGCAG,9170 fluorescence intensity (a.u.)
16,GTTTTGTATGGTTCTCTGGATATATTACTGCCTGTAAATTCGGAGTCACCTAGTGCAG,8320 fluorescence intensity (a.u.)
17,AACAGTTGACGCAGGTGGCAGAGTTGCTAGTTCTTGCCCTCGGAGTCACCTAGTGCAG,61500 fluorescence intensity (a.u.)
18,GGCTCGTGCACCTGCTCTCGTCTTTTCCACCGCTTTTTTTCGGAGTCACCTAGTGCAG,16800 fluorescence intensity (a.u.)
19,ATGACGTCCAAAGCTTCACCTTTTTTTTTATATATAAACCCGGAGTCACCTAGTGCAG,8260 fluorescence intensity (a.u.)
20,CTAATCCTCCTGCTCCATCTCGATCCACATAACGATCCACCGGAGTCACCTAGTGCAG,8470 fluorescence intensity (a.u.)
21,GGGATTTGGTGGCTGCTCGCCTCTCGCGTTTCTTTTGCTGCGGAGTCACCTAGTGCAG,10200 fluorescence intensity (a.u.)

row,Sequence,binding signal
1,AATGGTTTGGTTGTTGTTTTTTTTAAAAAAAACTTTCAGGCGGAGTCACCTAGTGCAG,8170 fluorescence intensity (a.u.)
2,ATATCCCTTCTCTTCCCTCATCTCTCCACCTCTTCCATCTCGGAGTCACCTAGTGCAG,8890 fluorescence intensity (a.u.)
3,TAGTGGTGGTCTTGATTCCTGACATAGCAGACGCATCTGACGGAGTCACCTAGTGCAG,10500 fluorescence intensity (a.u.)
4,GTAGGAGGGTGGTTGGTTGTAGAATGGGAAGAAATTTGAACGGAGTCACCTAGTGCAG,11100 fluorescence intensity (a.u.)
5,GTAGCATGCTTCTATCCTGTCCCGGTGTTTGTCGTACATTCGGAGTCACCTAGTGCAG,10200 fluorescence intensity (a.u.)
6,TATGACGTCGTTGACTTTTTAACCAACGTTTGACCATCGTCGGAGTCACCTAGTGCAG,32900 fluorescence intensity (a.u.)
7,AAGGTTCGTTTCATTTTTTTTTACTTAATTAACTATTCCTCGGAGTCACCTAGTGCAG,8740 fluorescence intensity (a.u.)
8,CTACATGGGTGTTGACTCATTTTATTTATCTTTTTCTCCACGGAGTCACCTAGTGCAG,10300 fluorescence intensity (a.u.)
9,GGTGGGGTTGGCAGCTTTCGTGCTTGGTCAACCGGGCATGCGGAGTCACCTAGTGCAG,8520 fluorescence intensity (a.u.)
10,GAGATGGAGGTGGAGGTGGTGGAGGGGACGACGATGGTGGCGGAGTCACCTAGTGCAG,9610 fluorescence intensity (a.u.)
11,GTAAGTGTGTGTTCAGTGATGGCTATCGGTGGGTGGGTGGCGGAGTCACCTAGTGCAG,16600 fluorescence intensity (a.u.)
12,CGGAGATCTTCAGAAACGAGTTATTTTTCCTCGCAAAACGCGGAGTCACCTAGTGCAG,8690 fluorescence intensity (a.u.)
13,TTTGACACCGTTGATTTTTTAATATGTGTTTGACCATTCGCGGAGTCACCTAGTGCAG,9260 fluorescence intensity (a.u.)
14,ACGGCGAGACGGTTTGCGGCGGCGGCGGTGGGGTTGGGATCGGAGTCACCTAGTGCAG,10600 fluorescence intensity (a.u.)
15,CCACTGACTACTGATGGGTGTGTTGATAGTGTTTTGTCAGCGGAGTCACCTAGTGCAG,8870 fluorescence intensity (a.u.)
16,CATCGTTGAACTTTATCGTGCCCTTCACACCATTCCGTCGCGGAGTCACCTAGTGCAG,8130 fluorescence intensity (a.u.)
17,ACAGCGGTTTTGGTTGACGTAGTGCCTATGTGGCGTTGACCGGAGTCACCTAGTGCAG,11700 fluorescence intensity (a.u.)
18,AATGTTAACGGTGCATGTGGTTGGTTGATTTGATTAGTGACGGAGTCACCTAGTGCAG,15300 fluorescence intensity (a.u.)
19,TTTATACTCCTTCTGTTTCATATTATTTTTTTCTACTAGTCGGAGTCACCTAGTGCAG,8860 fluorescence intensity (a.u.)
20,CCGGGACGTGTGCCGCCGCTTAAGCCCGCTCTTTATACGTCGGAGTCACCTAGTGCAG,9690 fluorescence intensity (a.u.)
21,GCAGGCGGCGGAGGATTTTTGGGAGGGGAAAACGGCGAGTCGGAGTCACCTAGTGCAG,8540 fluorescence intensity (a.u.)
